Experimental data reported in PubChem BioAssay AID1159580 (chemical genetic matrix, 2015).
Values joined by “and” are separate entries in the source; they are usually repeats but may differ in a detail not shown here. Identical values can stand only once. The whole screen tested about 5,500 compounds, of which about 2,000 (36%) were called active. Inconclusive results (about 18%) are left out. No stated cut-off is given here; in the data, active means normalized growth mostly below about 0.91 (no sharp cut-off); inconclusive means no clear call, values can overlap the other calls; inactive means mostly above about 0.92. The list shows a part of the results. Some compounds were tested as several samples or in several runs, with calls that do not always agree.

Assay: chemical genetic growth profiling, strain panel (AID 1159580);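 further: tested at 20 µM; growth read once vehicle control cultures reached saturation at 30 °C; 1 = growth at the plate median or of vehicle wells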
Settings: growth OD
[1] = S. cerevisiae deletion strains, locus YAL013W, strain DEP1, stronger effect = lower value
[2] = S. cerevisiae deletion strains, locus YAL040C, strain CLN3, stronger effect = lower value
[3] = S. cerevisiae deletion strains, locus YCL061C, strain MRC1 (second series), stronger effect = lower value
[4] = S. cerevisiae deletion strains, locus YDR363W, strain ESC2, stronger effect = lower value
[5] = S. cerevisiae deletion strains, locus YER002W, strain NOP16, stronger effect = lower value
[6] = S. cerevisiae deletion strains, locus YGR078C, strain PAC10, stronger effect = lower value
[7] = S. cerevisiae deletion strains, locus YMR263W, strain SAP30, stronger effect = lower value
[8] = S. cerevisiae deletion strains, locus YMR307W, strain GAS1, stronger effect = lower value
[9] = S. cerevisiae deletion strains, locus YNL153C, strain GIM3, stronger effect = lower value
[10] = S. cerevisiae deletion strains, locus YNL175C, strain NOP13, stronger effect = lower value
[11] = S. cerevisiae deletion strains, locus YNL197C, strain WHI3, stronger effect = lower value
[12] = S. cerevisiae deletion strains, locus YNL224C, strain SQS1, stronger effect = lower value
[13] = S. cerevisiae deletion strains, locus YNL322C, strain KRE1, stronger effect = lower value
[14] = S. cerevisiae deletion strains, locus YOR083W, strain WHI5 (second series), stronger effect = lower value
[15] = S. cerevisiae deletion strains, locus YPL055C, strain LGE1, stronger effect = lower value

Measured: normalized growth

COC(=O)c1c(-c2cc(OC)c(OC)c(OC)c2)c2ccnc(OCc3ncccn3)c2c(=O)n1Cc1ccnc(C)c1
inactive: [1] 1 | [2] 0.889 | [3] 1.01 | [4] 1.01 | [5] 1 | [6] 1.01 | [7] 1.01 | [8] 1.01 | [9] 1.01 | [10] 1 | [11] 0.989 | [12] 0.993 | [13] 1.01 | [14] 0.999 | [15] 1.01

Cc1cc(O)c2c(c1)C(=O)c1cc(O)cc(O)c1C2=O
0.968 (inactive) and 0.787 (active): [7]
inactive: S. cerevisiae deletion strains, locus YBR021W, strain FUR4, stronger effect = lower value 0.914 | S. cerevisiae deletion strains, locus YBR229C, strain ROT2, stronger effect = lower value 0.923 | [3] 0.986 | [4] 1.02 | S. cerevisiae deletion strains, locus YIL073C, strain SPO22, stronger effect = lower value 0.959 | S. cerevisiae deletion strains, locus YOL012C, strain htz1 0.486 | S. cerevisiae deletion strains, locus YPL241C, strain CIN2, stronger effect = lower value 0.986
active: [1] 0.868 | [2] 0.749 | S. cerevisiae deletion strains, locus YCL029C, strain bik1, stronger effect = lower value 0.734 | S. cerevisiae deletion strains, locus YDL035C, strain GPR1, stronger effect = lower value 0.699 | S. cerevisiae deletion strains, locus YDL074C, strain BRE1, stronger effect = lower value 0.56 | S. cerevisiae deletion strains, locus YDL101C, strain DUN1, stronger effect = lower value 0.732 | S. cerevisiae deletion strains, locus YDL134C, strain PPH21, stronger effect = lower value 0.783 | S. cerevisiae deletion strains, locus YDL185W, strain tfp1, stronger effect = lower value 0.795 | S. cerevisiae deletion strains, locus YDL192W, strain arf1, stronger effect = lower value 0.393 | S. cerevisiae deletion strains, locus YDR101C, strain arx1, stronger effect = lower value 0.584 | S. cerevisiae deletion strains, locus YDR162C, strain NBP2, stronger effect = lower value 0.483 | S. cerevisiae deletion strains, locus YDR318W, strain mcm21, stronger effect = lower value 0.712 | S. cerevisiae deletion strains, locus YDR388W, stronger effect = lower value 0.471 | S. cerevisiae deletion strains, locus YDR502C, strain sam2, stronger effect = lower value 0.56 | S. cerevisiae deletion strains, locus YEL061C, strain CIN8, stronger effect = lower value 0.745 | [5] 0.749 | S. cerevisiae deletion strains, locus YER110C, stronger effect = lower value 0.671 | S. cerevisiae deletion strains, locus YER155C, strain BEM2, stronger effect = lower value 0.716 | S. cerevisiae deletion strains, locus YER167W, strain BCK2, stronger effect = lower value 0.674 | S. cerevisiae deletion strains, locus YGL078C, strain dbp3, stronger effect = lower value 0.789 | S. cerevisiae deletion strains, locus YGL086W, strain mad1, stronger effect = lower value 0.645 | S. cerevisiae deletion strains, locus YGL248W, strain PDE1, stronger effect = lower value 0.853 | [6] 0.723 | S. cerevisiae deletion strains, locus YGR135W, strain pre9, stronger effect = lower value 0.741 | S. cerevisiae deletion strains, locus YGR229C, strain SMI1, stronger effect = lower value 0.338 | S. cerevisiae deletion strains, locus YGR252W, strain gcn5, stronger effect = lower value 0.415 | S. cerevisiae deletion strains, locus YHR030C, strain SLT2, stronger effect = lower value 0.629 | S. cerevisiae deletion strains, locus YHR079C, strain IRE1 (second series), stronger effect = lower value 0.854 | S. cerevisiae deletion strains, locus YHR094C, strain hxt1, stronger effect = lower value 0.673 | S. cerevisiae deletion strains, locus YHR129C, strain ARP1, stronger effect = lower value 0.705 | S. cerevisiae deletion strains, locus YHR200W, strain rpn10, stronger effect = lower value 0.75 | S. cerevisiae deletion strains, locus YIL066C, strain RNR3, stronger effect = lower value 0.688 | S. cerevisiae deletion strains, locus YIL125W, strain kgd1, stronger effect = lower value 0.842 | S. cerevisiae deletion strains, locus YIR030C, strain dcg1, stronger effect = lower value 0.635 | S. cerevisiae deletion strains, locus YJL095W, strain BCK1, stronger effect = lower value 0.475 | S. cerevisiae deletion strains, locus YJL134W, strain LCB3, stronger effect = lower value 0.907 | S. cerevisiae deletion strains, locus YJL168C, strain set2, stronger effect = lower value 0.818 | S. cerevisiae deletion strains, locus YJL187C, strain SWE1 (second series), stronger effect = lower value 0.69 | S. cerevisiae deletion strains, locus YJR043C, strain POL32, stronger effect = lower value 0.708 | S. cerevisiae deletion strains, locus YKL009W, strain mrt4, stronger effect = lower value 0.753 | S. cerevisiae deletion strains, locus YKL068W, stronger effect = lower value 0.857 | S. cerevisiae deletion strains, locus YKL085W, strain MDH1 (second series), stronger effect = lower value 0.795 | S. cerevisiae deletion strains, locus YKL085W, strain MDH1, stronger effect = lower value 0.795 | S. cerevisiae deletion strains, locus YKL190W, strain CNB1, stronger effect = lower value 0.823 | S. cerevisiae deletion strains, locus YKR001C, strain vps1, stronger effect = lower value 0.309 | S. cerevisiae deletion strains, locus YLR039C, strain RIC1, stronger effect = lower value 0.313 | S. cerevisiae deletion strains, locus YLR058C, strain SHM2, stronger effect = lower value 0.834 | S. cerevisiae deletion strains, locus YLR102C, strain apc9, stronger effect = lower value 0.837 | S. cerevisiae deletion strains, locus YLR262C, strain YPT6, stronger effect = lower value 0.383 | S. cerevisiae deletion strains, locus YLR268W, strain sec22, stronger effect = lower value 0.474 | S. cerevisiae deletion strains, locus YLR330W, strain CHS5, stronger effect = lower value 0.708 | S. cerevisiae deletion strains, locus YLR342W, strain FKS1 (second series), stronger effect = lower value 0.553 | S. cerevisiae deletion strains, locus YLR371W, strain rom2, stronger effect = lower value 0.612 | S. cerevisiae deletion strains, locus YLR418C, strain cdc73, stronger effect = lower value 0.324 | S. cerevisiae deletion strains, locus YML016C, strain PPZ1, stronger effect = lower value 0.916 | S. cerevisiae deletion strains, locus YML032C, strain rad52, stronger effect = lower value 0.6 | S. cerevisiae deletion strains, locus YML124C, strain tub3, stronger effect = lower value 0.724 | S. cerevisiae deletion strains, locus YMR078C, strain ctf18, stronger effect = lower value 0.776 | S. cerevisiae deletion strains, locus YMR223W, strain ubp8, stronger effect = lower value 0.643 | [8] 0.8 and 0.335 | S. cerevisiae deletion strains, locus YNL067W, strain RPL9B, stronger effect = lower value 0.782 | S. cerevisiae deletion strains, locus YNL128W, strain TEP1, stronger effect = lower value 0.713 | [9] 0.439 and 0.847 | [10] 0.732 | [11] 0.727 | [12] 0.861 | S. cerevisiae deletion strains, locus YNL233W, strain BNI4, stronger effect = lower value 0.63 | S. cerevisiae deletion strains, locus YNL250W, strain rad50, stronger effect = lower value 0.73 | S. cerevisiae deletion strains, locus YNL271C, strain bni1, stronger effect = lower value 0.782 | S. cerevisiae deletion strains, locus YNL298W, strain CLA4, stronger effect = lower value 0.716 | S. cerevisiae deletion strains, locus YNL307C, strain MCK1, stronger effect = lower value 0.59 | [13] 0.832 | S. cerevisiae deletion strains, locus YNR052C, strain pop2, stronger effect = lower value 0.218 | S. cerevisiae deletion strains, locus YOL147C, strain pex11, stronger effect = lower value 0.402 | S. cerevisiae deletion strains, locus YOR061W, strain CKA2, stronger effect = lower value 0.834 | S. cerevisiae deletion strains, locus YOR069W, strain VPS5, stronger effect = lower value 0.796 | [14] 0.422 | S. cerevisiae deletion strains, locus YOR136W, strain idh2, stronger effect = lower value 0.661 | S. cerevisiae deletion strains, locus YOR144C, strain elg1, stronger effect = lower value 0.759 | S. cerevisiae deletion strains, locus YOR184W, strain ser1, stronger effect = lower value 0.299 | S. cerevisiae deletion strains, locus YOR316C, strain cot1, stronger effect = lower value 0.83 | [15] 0.556 | S. cerevisiae deletion strains, locus YPR119W, strain clb2, stronger effect = lower value 0.808 | S. cerevisiae deletion strains, locus YPR141C, strain kar3, stronger effect = lower value 0.868 | S. cerevisiae deletion strains, locus YPR163C, strain tif3, stronger effect = lower value 0.403 | S. cerevisiae deletion strains, locus YPR167C, strain met16, stronger effect = lower value 0.708 | S. cerevisiae deletion strains, strain wtn01, stronger effect = lower value 0.608 | S. cerevisiae strains, strain wild type, stronger effect = lower value 0.715
0.998 (inactive) and 0.795 (active): S. cerevisiae deletion strains, locus YJR075W, strain HOC1, stronger effect = lower value
